Assay outcomes as filed in PubChem BioAssay.
Vaccinia Venus = qHTS for Stage-Specific Inhibitors of Vaccinia Orthopoxvirus: Venus Reporter Primary qHTS; 330,000 tested, 0.46% active; AID 720580, 2013; Potency, µM (highest dose often 36.5 µM), usual class: inhibitors; Vaccinia virus Venus reporter expression, fluorescence; calls by dose curve; tested in A549 cells; further: nearly all actives have a fitted effect of over 30% in size
Vaccinia mCherry = qHTS for Stage-Specific Inhibitors of Vaccinia Orthopoxvirus: mCherry Reporter Primary qHTS | Vaccinia virus mCherry reporter infection, fluorescence | Potency, µM (titrated, usually from 36.5 µM), hits mostly inhibitors | 310,000 tested, 0.63% active | AID 720579, 2013; calls by dose curve; tested in A549 cells; further: nearly all actives have a fitted effect of over 35% in size
HCMV antiviral = qHTS Assay for inhibitors of the human cytomegalovirus (HCMV). HFF cells, HCMV-luciferase reporter, 72 h; active compounds read low. AID 1259415, 2018. activity change, negative = inhibition, % at 57.5 µM. 410,000 tested, 4.5% active; in the data active means activity change below about -60%; inconclusive means no clear call, values can overlap the other calls; inactive means above about -39%
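Compounds were evaluated in HFFs infected with an HCMV luciferase reporter virus (MOI 1 PFU/cell). Luciferase in lysates collected 72 h post infection served as the replication measure.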
Sm TGR block = qHTS Assay for the Inhibitors of Schistosoma Mansoni Peroxiredoxins. purified TGR, DTNB reduction, TNB absorbance 405 nm. Schistosoma mansoni thioredoxin glutathione reductase (TGR), Q962Y6. Potency, µM (titrated, usually from 114 µM), usual class: inhibitors. 360,000 tested, 3% active; further: nearly all actives have a fitted effect of over 60% in size
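TGR 20 nM + NADPH 100 uM (dispensed conc.), cpd preinc 15 min RT; start with NADPH (500 uM addition) then DTNB (15 mM addition). Kinetic TNB absorbance, 405 nm filter. Four-parameter Hill fit across titration.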
HCV inh = qHTS Assay for Inhibitors of Hepatitis C Virus (HCV); Huh7.5.1 HCVcc-Cre infection, luciferase reporter, 44 h; Potency, µM (doses to about 41.8 µM), usual class: inhibitors; 340,000 tested, 3.4% active; AID 651820, 2012
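Whole-lifecycle infectious HCVcc-Cre system; cells 1,000/well, compound then virus (~0.5 moi) added 4 h after plating, 44 h culture. Luciferase read 15 sec following 15 min substrate incubation, room temp.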
FMDV antiviral = High Throughput Screening for Foot and Mouth Disease Virus Antivirals. Potency, µM (doses to about 57.9 µM), usual class: inhibitors. AID 1159524, 2015. FMDV antiviral cell-based qHTS. 410,000 tested, 1.2% active; calls by dose curve; tested in HEK293T cells; further: read-out not given here; nearly all actives have a fitted effect of over 45% in size
Large screens that a line does not name were inactive. Shown are actives, neighbours in structure and some others; about 9.3% of the full set was active somewhere. Unless noted, the call rests on the fitted dose curve; in most records, active means well fitted curve in the direction sought with a large enough effect; inconclusive means small, poorly fitted or top-dose-only effect, or another doubt; inactive means no such curve, though single readings can be large; an effect the other way counts as inactive or inconclusive.

Cc1ccc(CSc2nnc([C@@H]3CCCN3C(=O)OC(C)(C)C)o2)cc1	HCV inh 22µM (no result: Vaccinia Venus, Vaccinia mCherry)
CCOC(=O)C1=C(C)N=c2s/c(=C\c3ccc(O)c([N+](=O)[O-])c3)c(=O)n2C1c1ccccc1OC (configuration not stated)	HCMV antiviral inconclusive, FMDV antiviral inconclusive
CCCn1nc(NS(=O)(=O)c2cccc3nonc23)c2cc3cccc(C)c3nc21	none (no result: Vaccinia Venus, Vaccinia mCherry)
CCC(NC(=O)c1cc(COc2ccc(Cl)cc2OC)on1)c1ccncc1 (configuration not stated)	none (no result: HCV inh)
CC(=NNC(=S)N1CCCCCC1)c1cccc2cccnc12	Vaccinia Venus inconclusive, Vaccinia mCherry inconclusive, HCMV antiviral -75, HCV inh inconclusive (no result: Sm TGR block)
CCOC(=O)N(C)[C@H]1C[C@H]2c3[nH]c4ccccc4c3CCN2C[C@H]1[C@H](C)O	none (no result: Sm TGR block, HCV inh)
COc1ccc(C(=O)CSc2nn3c(=O)c(C(C)(C)C)nnc3s2)cc1	FMDV antiviral 14µM (no result: Vaccinia mCherry)
COc1ccc(-n2c(C)nc3c(cnn3-c3ccc(Cl)cc3)c2=O)cc1	Vaccinia Venus inconclusive, Vaccinia mCherry inconclusive, HCMV antiviral -77, HCV inh inconclusive, FMDV antiviral inconclusive
COc1ccc(C)cc1S(=O)(=O)Nc1ccc2c(c1)OCO2	none
CC1(C)CC2CC(C)(CN2C(=O)c2cc(-c3ccc(O)cc3)on2)C1 (configuration not stated)	Vaccinia mCherry inconclusive, HCMV antiviral -61
O=C(Nc1ccc2nc(SCC(=O)N3CCOCC3)sc2c1)c1ccccc1Cl	HCMV antiviral -83, FMDV antiviral inconclusive (no result: HCV inh)
CCC(C)Sc1ccc(-c2nc3ccc(C)cn3c2NC2CCCCC2)cc1 (configuration not stated)	Vaccinia Venus inconclusive, Vaccinia mCherry 8.91µM (no result: HCMV antiviral)
O=C(CNc1cccc2ccccc12)N/N=C/c1ccc[nH]1	Vaccinia Venus inconclusive, Vaccinia mCherry inconclusive, HCMV antiviral -68, HCV inh 1µM
CN1/C(=C\C(=O)CSc2ncn[nH]2)C(C)(C)c2ccccc21	none
Cc1cc2c(=Cc3ccc(N(C)C)cc3)c3ccccc3n2[n+]1C	HCMV antiviral -97, HCV inh 1.3µM (no result: Sm TGR block)
COc1ccc(-c2cc(C(=O)NCc3ccccc3)c3c(-c4ccccc4)[nH]nc3n2)cc1	none (no result: HCV inh)
CC(C)(C)CNC(=O)c1cccc2c1C(=O)c1ccc(N3CCCC3)cc1S2(=O)=O	none (no result: Sm TGR block)
COc1ccc(N2C(=O)CC(N3CCC(O)(c4cccc(C(F)(F)F)c4)CC3)C2=O)cc1 (configuration not stated)	Sm TGR block 40µM, FMDV antiviral inconclusive
CCOc1ccccc1NC(=O)c1c(NCc2ccc(C)o2)sc2c1CCCCC2	Sm TGR block 8.9µM (no result: HCV inh)
COc1cc2c(cc1OC)C(COc1ccccc1OC)N(C(=O)c1ccc(S(=O)(=O)N3CCCC3)cc1)CC2 (configuration not stated)	none (no result: HCV inh)
CC(=O)OC(/C(O)=C(\C#N)c1nc2ccccc2[nH]1)c1ccccc1 (configuration not stated)	Vaccinia mCherry inconclusive, HCMV antiviral -95.6 (no result: FMDV antiviral)
CCOc1ccc(CNC(=O)C2CCN(Cc3cc4ccccc4n3Cc3ccccc3C)CC2)cc1	none (no result: HCV inh)
Cc1nc2sc(C(c3ccco3)N3CC(C)OC(C)C3)c(O)n2n1 (configuration not stated)	Sm TGR block 44.7µM
COCCOC(=O)/C(=C\c1cc(C(C)(C)C)c(O)c(C(C)(C)C)c1)C(C)=O	Sm TGR block 40µM, FMDV antiviral inconclusive (no result: Vaccinia Venus, Vaccinia mCherry)
Cc1ccc2c(c1)c1c(n2C)-c2[nH]ncc2CC1	HCV inh 10µM (no result: Vaccinia Venus, Vaccinia mCherry)
COc1ccccc1N1CCN(S(=O)(=O)CCNC(=O)CCc2ccccc2)CC1	HCMV antiviral -86, FMDV antiviral inconclusive (no result: Sm TGR block, HCV inh)
CC(C)C(=O)NC(c1ccco1)c1ccc2cccnc2c1O (configuration not stated)	Vaccinia Venus inconclusive, HCMV antiviral -101.8, HCV inh 3.98µM (no result: Vaccinia mCherry)
O=C(CNc1ccc(F)cc1)N/N=C/c1c(O)ccc2ccccc12	HCMV antiviral -97, Sm TGR block inconclusive, HCV inh inconclusive (no result: Vaccinia Venus, Vaccinia mCherry)
CCCC(NCC(O)COc1ccc(-c2ccccc2)cc1)c1ccccc1 (configuration not stated)	HCV inh 11µM, FMDV antiviral inconclusive (no result: Vaccinia Venus, Vaccinia mCherry)
Oc1ccc(N=Cc2ccc(OCc3ccccc3)cc2)cc1	Sm TGR block 4µM, HCV inh inconclusive
CC(C)NC(=S)NC(=O)/C=C/c1ccc(F)cc1	HCMV antiviral -76
Clc1ccc(/C=C/c2ccncc2)cc1Cl	Vaccinia Venus inconclusive, Vaccinia mCherry 4.5µM (no result: HCMV antiviral, Sm TGR block, HCV inh, FMDV antiviral)
CN(c1ccccc1)S(=O)(=O)c1cccc(NC(=O)CCNC(=O)c2ccc(Cl)cc2)c1	Vaccinia Venus inconclusive, HCV inh inconclusive, FMDV antiviral 32µM
COC(=O)[C@H](CCSC)NC(=O)NCc1ccc(S(N)(=O)=O)cc1	none (no result: Vaccinia Venus, Vaccinia mCherry)
COc1ccc(/C=C2/CCC(CN3CCOCC3)C2=O)cc1 (configuration not stated)	HCMV antiviral -98, HCV inh 5µM, FMDV antiviral 18µM (no result: Sm TGR block)
CCN(CC)C(=O)C1CCN(S(=O)(=O)c2ccc3oc4ccccc4c3c2)CC1	Vaccinia Venus inconclusive, HCMV antiviral -70, HCV inh inconclusive (no result: FMDV antiviral)
O=C(/C=C/c1ccccc1)CCN1CCOCC1	Vaccinia Venus inconclusive, Vaccinia mCherry 10µM, HCV inh inconclusive, FMDV antiviral inconclusive (no result: Sm TGR block)
CCCCN(CC(=O)NCc1ccc(Cl)cc1)S(=O)(=O)c1ccc2c(c1)OCCO2	Vaccinia mCherry inconclusive, HCV inh inconclusive
S=C(NC1CC1)N1CCN(c2ccc(Cl)cc2)CC1	none
CC(C)c1ccc(C(=O)NC(=S)NCc2cccnc2)cc1	HCMV antiviral -74, Sm TGR block inconclusive
O=[N+]([O-])c1ccc(/C=N/N=C/c2ccc([N+](=O)[O-])o2)o1	HCMV antiviral -100, Sm TGR block 10µM, HCV inh 4.5µM, FMDV antiviral inconclusive
O=C(Nc1nccs1)NC(C(F)(F)F)C(F)(F)F	none (no result: Vaccinia mCherry)
COc1cc(NC(=O)c2cccs2)c(C(=O)OCC(=O)c2cc(C)n(-c3ccc(F)cc3)c2C)cc1OC	FMDV antiviral inconclusive
O=C(/C=C/c1ccc(Cl)cc1)NC1CCS(=O)(=O)C1 (configuration not stated)	HCMV antiviral inconclusive
COc1ccc(/C=C/C(=O)Nc2ccc(Cl)c(Cl)c2)cc1	none (no result: HCV inh)
O=C(/C=C/c1ccc(-c2ccc(F)cc2)o1)N1CCCC1	Sm TGR block 35µM
CC(N=Cc1cc([N+](=O)[O-])ccc1O)c1ccccc1 (configuration not stated)	FMDV antiviral inconclusive (no result: Vaccinia Venus, Vaccinia mCherry)
Cc1cc(-c2csc(NC(=O)c3cccc(S(=O)(=O)N(C)C)c3)n2)c(C)n1-c1ccccc1	HCV inh inconclusive
